Assay outcomes deposited in PubChem BioAssay by Sanford-Burnham Center for Chemical Genomics.
CYP2C19 inhib: blockers of cytochrome P450 2C19 activity – biochemical, luminescence, ADME assay, primary screen; CYP2C19 Supersomes, luciferin-H EGE luminescence, 30 min; inhibition, % at 5 µM; 21% of 96,000 active;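 active = CYP2C19 inhibition above a set limit at 5 µM in the primary screen, cut at about 50% in these data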;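 note: plate controls were negative control wells for no effect and 2.5 mM tranylcypromine positive control for full effect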
PLAP act: PLAP enzyme activators, biochemical, luminescence, HTS | purified PLAP enzyme, luminescent substrate read-out; active compounds read high | activation fold at 20 µM | 1.2% of 96,000 active; in the data active = activation fold above about 2
CYP2C19 act: human CYP2C19 activators, primary screen, biochemical, luminescence; Cytochrome P450 2C19 (Homo sapiens), P33261; recombinant CYP2C19, luciferin-H EGE luminescence; active compounds read high; 0 = fully inhibited enzyme, 1 = untreated enzyme; activation factor at 5 µM; 96,000 tested, under 10 active;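 active = activation factor of at least 2 at 5 µM in the primary screen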;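 note: 0 = wells with 2.5 mM tranylcypromine and 1 = vehicle-only wells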
CYP2C9 act: human CYP2C9 activators, primary screen, biochemical, luminescence. AID 1024, 2008. Cytochrome P450 2C9 (Homo sapiens), P11712. 1.4% of 96,000 active. activation factor at 5 µM. recombinant CYP2C9, luciferin-H conversion; active compounds read high; factor 1 = untreated enzyme, 0 = blocked;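 active = activation factor of 2 or more for CYP2C9 at a 5 µM dose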;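 note: 0 = sulfaphenazole-blocked wells and 1 = vehicle-only wells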
Target sequence (P11712 whole entry, looked up): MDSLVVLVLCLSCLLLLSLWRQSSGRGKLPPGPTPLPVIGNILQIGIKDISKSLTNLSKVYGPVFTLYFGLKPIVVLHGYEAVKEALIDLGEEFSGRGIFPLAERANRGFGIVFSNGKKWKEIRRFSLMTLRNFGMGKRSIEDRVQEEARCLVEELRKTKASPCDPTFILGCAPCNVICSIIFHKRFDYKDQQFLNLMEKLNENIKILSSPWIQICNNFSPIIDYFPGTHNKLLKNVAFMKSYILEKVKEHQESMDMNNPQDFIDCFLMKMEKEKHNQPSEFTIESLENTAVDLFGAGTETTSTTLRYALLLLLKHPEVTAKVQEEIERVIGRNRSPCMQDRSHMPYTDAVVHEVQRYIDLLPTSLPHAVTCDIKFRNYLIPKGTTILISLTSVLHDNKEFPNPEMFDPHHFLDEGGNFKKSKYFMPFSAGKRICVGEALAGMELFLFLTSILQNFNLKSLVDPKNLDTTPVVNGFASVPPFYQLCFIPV
CYP2C9 inh: blockers of cytochrome P450 2C9 activity – biochemical, luminescence, ADME assay, primary screen | P11712 | CYP2C9 Supersomes, luciferin-H conversion | inhibition, % at 5 µM | 20% of 96,000 active;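 active = blocking of liver enzyme CYP2C9 beyond about 50% at 5 µM, limit read from the data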
Numbers without * were called inactive. Rows were chosen to be rich in hits. Some 31% of all compounds tested hit in one or more screens of this group.

Results for O=C(NCCN1CCOCC1)c1csc2c1CCCC2 ?
CYP2C19 inhib: -9; PLAP act: 1.3; CYP2C19 act: 1.1; CYP2C9 act: 1.1; CYP2C9 inh: -12

Results for O=C(Oc1cccc2c(O)cccc12)c1ccccc1 ?
CYP2C19 inhib: 84*; PLAP act: 1.2; CYP2C19 act: 0.2; CYP2C9 act: 0.3; CYP2C9 inh: 73*

How did O=C(CN(C(=O)CNS(=O)(=O)c1ccccc1)C1CCCC1)NCc1ccco1 do in these assays?
CYP2C19 inhib: 46; PLAP act: 1.7; CYP2C19 act: 0.5; CYP2C9 act: 0.8; CYP2C9 inh: 18

How did Cc1cccc(NC(=S)NCC2CCCO2)c1 (stereo unspecified) do in these assays?
CYP2C19 inhib: -12; PLAP act: 0.9; CYP2C19 act: 1.1; CYP2C9 act: 1.2; CYP2C9 inh: -20

How did CCC(=O)Nc1ccc2nc(C)n(CC(=O)Nc3ccccc3)c(=O)c2c1 do in these assays?
CYP2C19 inhib: 28; PLAP act: 1.1; CYP2C19 act: 0.7; CYP2C9 act: 0.4; CYP2C9 inh: 58*

How did CCN(CC)CC(O)COc1ccc2c(c1)OCO2 (stereo unspecified) do in these assays?
CYP2C19 inhib: 4; PLAP act: 1; CYP2C19 act: 1; CYP2C9 act: 1; CYP2C9 inh: 0

How did O=C(c1cccs1)N1CCN(Cc2ccncc2)CC1 do in these assays?
CYP2C19 inhib: 88*; PLAP act: 1.1; CYP2C19 act: 0.1; CYP2C9 act: 0.3; CYP2C9 inh: 74*

How did Cc1ccc(S(=O)(=O)N2CCCN(S(=O)(=O)c3ccc(C)c(C)c3)CC2)cc1C do in these assays?
CYP2C19 inhib: 8; PLAP act: 0.8; CYP2C19 act: 0.9; CYP2C9 act: 1.2; CYP2C9 inh: -18

What do the screens show for `COc1cnc(SCc2c(Cl)cccc2Cl)nc1Cl`?
CYP2C19 inhib: 45; PLAP act: 0.9; CYP2C19 act: 0.5; CYP2C9 act: 1; CYP2C9 inh: 2

How did COc1ccc(S(=O)(=O)N(CCc2ccccc2)CC(=O)NC(C)C)cc1 do in these assays?
CYP2C19 inhib: 56*; PLAP act: 1.1; CYP2C19 act: 0.4; CYP2C9 act: 0.4; CYP2C9 inh: 58*

What do the screens show for `COc1ccccc1/C=N/n1cnnc1`?
CYP2C19 inhib: 3; PLAP act: 1.2; CYP2C19 act: 1; CYP2C9 act: 1; CYP2C9 inh: -1

What do the screens show for `CC(=O)N(C)C1(c2nnnn2CCOC(=O)Nc2cccc3ccccc23)CCCC1`?
CYP2C19 inhib: 18; PLAP act: 1.2; CYP2C19 act: 0.8; CYP2C9 act: 1; CYP2C9 inh: 0

What do the screens show for `CCOC(=O)c1c(C)[nH]c(C(=O)COC(=O)c2ccccn2)c1C`?
CYP2C19 inhib: 34; PLAP act: 0.9; CYP2C19 act: 0.7; CYP2C9 act: 0.4; CYP2C9 inh: 56*

Results for COC(=O)CSc1nc(C)cc(Oc2ccccc2)n1 ?
CYP2C19 inhib: 86*; PLAP act: 1; CYP2C19 act: 0.1; CYP2C9 act: 0.6; CYP2C9 inh: 38

How did O=C1/C(=C/c2ccc(F)c(F)c2)CSc2sccc21 do in these assays?
CYP2C19 inhib: 40; PLAP act: 0.8; CYP2C19 act: 0.6; CYP2C9 act: 0.2; CYP2C9 inh: 78*

What do the screens show for `COC(=O)C1=C(C)Nc2nnnn2C1c1ccc(Cl)cc1Cl` (stereo unspecified)?
CYP2C19 inhib: 56*; PLAP act: 0.8; CYP2C19 act: 0.4; CYP2C9 act: 0.6; CYP2C9 inh: 43

What do the screens show for `Cc1cc(/C=N/n2cnnc2)c(C)n1-c1ccc(C(=O)O)cc1`?
CYP2C19 inhib: -2; PLAP act: 1; CYP2C19 act: 1; CYP2C9 act: 0.9; CYP2C9 inh: 7

How did COc1ccc(OC)c(NC(=O)C2CC(=O)n3ncnc3N2)c1 (stereo unspecified) do in these assays?
CYP2C19 inhib: 19; PLAP act: 0.8; CYP2C19 act: 0.8; CYP2C9 act: 1; CYP2C9 inh: 2

Results for Cc1cc(NCCCN2CCOCC2)n2nc(C)c(-c3ccccc3)c2n1 ?
CYP2C19 inhib: 32; PLAP act: 1.6; CYP2C19 act: 0.7; CYP2C9 act: 0.3; CYP2C9 inh: 71*

Results for Cc1ccc(NC(=O)Cn2cccc2)cc1C ?
CYP2C19 inhib: 47; PLAP act: 1.2; CYP2C19 act: 0.5; CYP2C9 act: 0.8; CYP2C9 inh: 22

What do the screens show for `Cc1ccc(NC(=O)CCc2ccc(S(=O)(=O)NC3CCCCC3)cc2)cc1`?
CYP2C19 inhib: 22; PLAP act: 1; CYP2C19 act: 0.8; CYP2C9 act: 0.6; CYP2C9 inh: 41

What do the screens show for `CC(C)n1c(N2CCN(C(=O)Nc3ccccc3)CC2)nc2ccccc21`?
CYP2C19 inhib: 36; PLAP act: 1.2; CYP2C19 act: 0.6; CYP2C9 act: 0.5; CYP2C9 inh: 52*

How did CCOC(=O)c1c(NC(=O)CSc2nnc(-c3ccccc3C)n2C)sc(C(C)=O)c1C do in these assays?
CYP2C19 inhib: 84*; PLAP act: 1.6; CYP2C19 act: 0.2; CYP2C9 act: 0.1; CYP2C9 inh: 95*

What do the screens show for `CCOCC(=O)Nc1c(C(=O)OCC)oc2ccccc12`?
CYP2C19 inhib: -6; PLAP act: 1.1; CYP2C19 act: 1.1; CYP2C9 act: 0.9; CYP2C9 inh: 8

Results for C(=N\n1cnnc1)/c1ccc(N2CCOCC2)cc1 ?
CYP2C19 inhib: 88*; PLAP act: 0.9; CYP2C19 act: 0.1; CYP2C9 act: 0.3; CYP2C9 inh: 65*

How did C=CCn1c(SCc2ccc3nonc3c2)nnc1-c1cccs1 do in these assays?
CYP2C19 inhib: 99*; PLAP act: 1.2; CYP2C19 act: 0; CYP2C9 act: 0.2; CYP2C9 inh: 76*

Results for COc1cc(-c2nnn(CC#N)n2)ccc1OCc1ccccc1 ?
CYP2C19 inhib: 96*; PLAP act: 1.5; CYP2C19 act: 0; CYP2C9 act: 0.2; CYP2C9 inh: 76*

How did Cc1nnc2c(NC(C)C)nc3ccccc3n12 do in these assays?
CYP2C19 inhib: 2; PLAP act: 0.9; CYP2C19 act: 1; CYP2C9 act: 0.6; CYP2C9 inh: 37

How did COC(=O)c1nc2n(n1)C(c1ccccc1OC)C1=C(CCCC1=O)N2 (stereo unspecified) do in these assays?
CYP2C19 inhib: 8; PLAP act: 1.1; CYP2C19 act: 0.9; CYP2C9 act: 1; CYP2C9 inh: 4

What do the screens show for `CC1CCN(CCCCOc2ccc([N+](=O)[O-])cc2)CC1`?
CYP2C19 inhib: -5; PLAP act: 0.9; CYP2C19 act: 1.1; CYP2C9 act: 1; CYP2C9 inh: -1
